Assay results reported in PubChem BioAssay AID722 (NMMLSC, 2007).
The whole screen tested about 1,300 compounds, of which about 40 (3%) were called active. No stated cut-off is given here; in the data, active means inhibition above about 30%; inactive means the rest. The full list was thinned out, with actives kept by preference.

What follows are molecules tested against fMet-Leu-Phe receptor (Homo sapiens) (UniProt P21462) (assay: human FPR1 ligand displacement screen – cell-based, flow cytometry, SAR analysis, primary screen (AID 722)). Details: FPR-expressing cells, fluorescent ligand binding inhibition, hits give high values, concentration not given here.
fMet-Leu-Phe receptor (Homo sapiens), sequence (P21462 whole entry, looked up): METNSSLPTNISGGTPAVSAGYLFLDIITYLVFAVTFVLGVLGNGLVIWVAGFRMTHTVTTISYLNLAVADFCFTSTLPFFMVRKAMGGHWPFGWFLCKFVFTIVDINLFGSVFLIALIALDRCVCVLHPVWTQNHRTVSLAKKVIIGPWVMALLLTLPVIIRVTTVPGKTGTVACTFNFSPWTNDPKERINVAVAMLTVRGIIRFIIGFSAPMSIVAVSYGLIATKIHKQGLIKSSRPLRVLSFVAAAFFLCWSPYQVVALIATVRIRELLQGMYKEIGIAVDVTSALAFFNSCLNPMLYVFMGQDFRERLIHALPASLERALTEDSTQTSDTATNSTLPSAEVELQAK

SMILES | inhibition
CCSC1=C(C#N)C(c2ccc3c(c2)OCO3)CC(=O)N1 (centres undefined) | -2.1% (inactive)
Cc1ccccc1C(=O)N1C(=S)C(c2ccc(F)cc2)=NC12CCN(C)CC2 | 3.3% (inactive)
O=c1c2cccnc2n(Cc2ccccc2F)c(=O)n1Cc1ccccc1 | -7.5% (inactive)
COc1ccc(/C(O)=C2/C(=O)C(=O)N(CCc3c(C)[nH]c4ccccc34)C2c2ccc(Cl)cc2)cc1 (centres undefined) | 4.2% (inactive)
COC(=O)c1sc(N2C(=O)C(O)=C(C(=O)c3cc4ccccc4o3)C2c2ccc(OC)cc2)nc1C (centres undefined) | 3.6% (inactive)
O=c1c2cccnc2n(Cc2ccccc2F)c(=O)n1Cc1cccs1 | -0.6% (inactive)
O=C(C1=C(O)C(=O)N(CCCn2ccnc2)C1c1cccnc1)c1ccco1 (centres undefined) | 33.2% (active)
CCOc1ccc(C2/C(=C(/O)c3ccccc3)C(=O)C(=O)N2CCO)cc1 (centres undefined) | 1.5% (inactive)
COc1ccc(C2C(C(=O)c3cc4ccccc4o3)=C(O)C(=O)N2CCN(C)C)cc1 (centres undefined) | -8.1% (inactive)
O=C(c1ccccc1)N(Cc1ccco1)Cc1ccccc1Cl | -5% (inactive)
COc1ccc(C2/C(=C(\O)c3ccccc3)C(=O)C(=O)N2c2ccc(C)c(Cl)c2)c(OC)c1 (centres undefined) | -4.3% (inactive)
CC(C)C(=O)N(Cc1ccco1)S(=O)(=O)c1cccc2cccnc12 | 82.2% (active)
Cc1cccc(C2CC(=O)NC3=C2C(=O)CC(c2cccs2)C3)c1 (centres undefined) | 33.7% (active)
CC(C)c1ccc(C2/C(=C(\O)c3ccccc3)C(=O)C(=O)N2Cc2cccnc2)cc1 (centres undefined) | 40.5% (active)
CN1C(=O)C2(/C(=C(/O)c3ccc(F)cc3)C(=O)C(=O)N2CCN2CCOCC2)c2ccccc21 (centres undefined) | -6.9% (inactive)
CCOC(=O)c1c(NC(=O)c2ccc(Cl)cc2)sc(C)c1C | -1% (inactive)
COc1ccc(C2/C(=C(/O)c3ccccc3)C(=O)C(=O)N2c2ccc(C)c(Br)c2)c(OC)c1 (centres undefined) | -1.6% (inactive)
O=C(O)CCc1oc2cc(O)ccc2c(=O)c1-c1nc2ccccc2[nH]1 | 11.1% (inactive)
Cc1onc(-c2c(Cl)cccc2Cl)c1C(=O)N1CCCC(C)C1 (centres undefined) | -2.1% (inactive)
O=C(C1=C(O)C(=O)N(CCCN2CCOCC2)C1c1cccnc1)c1ccco1 (centres undefined) | -9.2% (inactive)
CC(=O)C1=C(O)C(=O)N(CCc2c(C)[nH]c3ccccc23)C1c1cccc([N+](=O)[O-])c1 (centres undefined) | 9.3% (inactive)
CCc1c(C)nc2c(-c3ccc(OC)cc3)c(C)[nH]n2c1=O | 12.9% (inactive)
CC(C)(C)c1ccc(C2/C(=C(\O)c3ccccc3)C(=O)C(=O)N2Cc2cccnc2)cc1 (centres undefined) | -8.3% (inactive)
O=C1C(=O)N(Cc2cccnc2)C(c2ccc(Cl)cc2)/C1=C(\O)c1ccccc1 (centres undefined) | 8.1% (inactive)
CCCCCCOc1cccc(N2C(=O)C(=O)/C(=C(\O)c3ccccc3)C2c2ccc(C(C)C)cc2)c1 (centres undefined) | -11.9% (inactive)
O=C(C1=C(O)C(=O)N(CCCn2ccnc2)C1c1cccnc1)c1cccs1 (centres undefined) | 3.5% (inactive)
Cc1ccc(N2C(=O)C(=O)/C(=C(\O)c3ccccc3)C2c2cccc(F)c2)cc1Br (centres undefined) | 30.2% (active)

SMILES | inhibition
O=C1OC(c2ccccc2F)/C(=C(/O)c2ccccc2)C1=O (centres undefined) | 2.1% (inactive)
COc1ccc(C2CC(=O)C3=C(C2)NC(=O)CC3c2cccs2)cc1OC (centres undefined) | -3.3% (inactive)
COC(=O)c1ccc(C2C(C(C)=O)=C(O)C(=O)N2c2ccc(OCC(=O)O)cc2)cc1 (centres undefined) | 2.2% (inactive)
Cc1ccccc1NC(=S)N(Cc1ccco1)C(C)c1ccccn1 (centres undefined) | -1% (inactive)
COc1ccc(C2C(C(=O)c3cccs3)=C(O)C(=O)N2CCN2CCOCC2)cc1 (centres undefined) | 9.7% (inactive)
COc1ccc(-c2c(C)[nH]n3c(=O)c4c(nc23)CCCC4)cc1 | 73% (active)
CC(C)OC(=O)c1nonc1N(C(=O)c1ccccc1)C(=O)c1ccccc1 | -0.6% (inactive)
O=C(C1=C(O)C(=O)N(CCCN2CCOCC2)C1c1cccnc1)c1cc2ccccc2o1 (centres undefined) | 22.2% (inactive)
COc1ccccc1C1CC(c2ccccc2)=NN1C(=O)c1ccccc1 (centres undefined) | 0% (inactive)
COc1ccc(/C(O)=C2\C(=O)C(=O)N(CCN3CCOCC3)C2c2ccc(Br)cc2)cc1 (centres undefined) | 2.9% (inactive)
CCOC(=O)c1c(NC(=O)c2cc(F)c(F)cc2Cl)sc2c1CCC2 | -9.6% (inactive)
CCOC(=O)c1c(NC(=O)c2cccc(Br)c2)sc(C)c1C | -4.3% (inactive)
O=C1CSC(c2cccc(F)c2)N1c1c(F)cccc1F (centres undefined) | 0.4% (inactive)
Cn1c2c(c(=O)n3ncc(C(=O)O)c13)CN(Cc1ccccc1)CC2 | -6.5% (inactive)
COCCCN1C(=O)C(=O)/C(=C(/O)c2ccccc2)C1c1ccc(Cl)cc1 (centres undefined) | 0.5% (inactive)
CCCCc1c(O)nc(SCCN(C)C)n(-c2ccccc2)c1=O | -1% (inactive)
COc1ccc(C2C(C(C)=O)=C(O)C(=O)N2Cc2ccco2)cc1OC (centres undefined) | 1.8% (inactive)
CCc1cc2c(=O)c(-c3nc4ccccc4[nH]3)c(C)oc2cc1OC(C)=O | -0.7% (inactive)
CCc1cc2c(=O)c(-c3nc4ccccc4n3C)c(C)oc2c(CN2CCCCC2)c1O | -12.9% (inactive)
COc1ccc(C2C(C(=O)c3cccs3)=C(O)C(=O)N2CCCn2ccnc2)cc1 (centres undefined) | 42.2% (active)
COc1cccc(C2C(C(=O)c3cccs3)=C(O)C(=O)N2CCc2ccccc2)c1 (centres undefined) | 15.8% (inactive)
COc1ccc(-c2c(C(F)(F)F)oc3cc(OC(=O)c4ccco4)ccc3c2=O)cc1OC | 43.5% (active)
COc1ccc(-c2c(C)[nH]n3c(=O)c(Cc4ccccc4)c(C)nc23)cc1 | 6.3% (inactive)
COc1ccc(Cn2c(=S)[nH]c3cc4ccccc4cc3c2=O)cc1 | -2.8% (inactive)
CCOC(=O)c1c(NC(=O)Cc2ccccc2)sc2c1CCCCC2 | -0.4% (inactive)
COc1ccc(/C(O)=C2/C(=O)C(=O)N(CCCn3ccnc3)C2c2cccc(OC)c2)cc1 (centres undefined) | -6.1% (inactive)
COc1ccc(OC)c(NC(=O)C(C)n2sc3ccccc3c2=O)c1 (centres undefined) | 2.2% (inactive)
